The sample as a whole holds a higher share of hits than the screen did.
TDP1 cell noCPT – qHTS for Inhibitors of human tyrosyl-DNA phosphodiesterase 1 (TDP1): qHTS in cells in absence of CPT | DT40 Tdp1-/- hTDP1 cells, no CPT, ATP luminescence, 48 h | Potency, µM (series often up to 46.2 µM), for inactives: at the top dose activity change, negative = growth inhibition, most hits filed as inhibitors | 420,000 compounds, 15% hits; also: potency is read from the fitted curve at half-maximal effect; nearly all actives have a fitted effect of over 55% in size
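Luminescent ATP content (CellTiter-Glo) served as the growth readout. Knockout chicken DT40 cells expressing human TDP1 were exposed to compounds without camptothecin for a minimum 48 hr at 37 °C.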
12-LOX inh – Primary qHTS assay for inhibitors of human arachidonate 12S-lipoxygenase (ALOX12): Round 2; 580,000 compounds, 1.1% hits; Potency, µM (highest dose often 108 µM), for the others: top-dose activity change, negative = inhibition, usual class: inhibitors; purified 12hLO, xylenol orange hydroperoxide absorbance; Polyunsaturated fatty acid lipoxygenase ALOX12 (Homo sapiens), P18054; also: potency is read from the fitted curve at half-maximal effect
Target sequence (P18054 whole entry, looked up): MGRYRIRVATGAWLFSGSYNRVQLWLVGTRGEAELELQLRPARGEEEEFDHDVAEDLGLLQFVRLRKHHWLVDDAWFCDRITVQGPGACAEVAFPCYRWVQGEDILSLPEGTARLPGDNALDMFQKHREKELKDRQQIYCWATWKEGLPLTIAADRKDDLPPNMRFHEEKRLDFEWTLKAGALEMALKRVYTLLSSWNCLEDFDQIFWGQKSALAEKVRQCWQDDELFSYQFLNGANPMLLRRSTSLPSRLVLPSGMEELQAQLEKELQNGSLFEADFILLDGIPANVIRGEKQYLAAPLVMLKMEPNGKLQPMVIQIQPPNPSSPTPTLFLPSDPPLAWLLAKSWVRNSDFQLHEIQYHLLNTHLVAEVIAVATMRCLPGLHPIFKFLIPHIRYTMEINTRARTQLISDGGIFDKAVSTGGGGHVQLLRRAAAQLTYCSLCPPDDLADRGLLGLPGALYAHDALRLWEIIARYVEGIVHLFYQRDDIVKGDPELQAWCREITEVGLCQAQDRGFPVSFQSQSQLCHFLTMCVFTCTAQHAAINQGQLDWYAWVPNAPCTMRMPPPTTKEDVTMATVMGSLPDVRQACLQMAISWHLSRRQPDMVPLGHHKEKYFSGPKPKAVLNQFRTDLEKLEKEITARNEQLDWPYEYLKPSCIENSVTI
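Purified human 12hLO at 150 nM in 25 mM Hepes, 0.01% Triton X-100, pH 7.0, preincubated 15 min at room temperature with compound. Reaction started with 40 uM arachidonic acid, 30 min at room temperature. Hydroperoxide measured by Fe-xylenol orange, 573/405 nm absorbance ratio.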
TDP1 cell CPT – qHTS for Inhibitors of human tyrosyl-DNA phosphodiesterase 1 (TDP1): qHTS in cells in presence of CPT | AID 686979, 2013 | chicken DT40 Tdp1-/-;hTDP1 cells + 20 nM CPT, ATP luminescence, 48 h | Potency, µM (highest dose often 46.2 µM), inactives show at the highest dose activity change, negative = growth inhibition, most hits filed as inhibitors | 420,000 compounds, 12% hits; also: potency is read from the fitted curve at half-maximal effect; nearly all actives have a fitted effect of over 55% in size
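Chicken DT40 Tdp1-/- cells stably complemented with human TDP1 were seeded at 400 cells/well in medium containing 20 nM camptothecin, exposed to pin-transferred compounds, and grown at 37 °C for at least 48 hr. Viability was read as ATP luminescence.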
IL1B secr inh – qHTS for Inhibitors of Inflammasome Signaling: IL-1-beta AlphaLISA Primary Screen; THP-1 LPS/ATP IL-1B secretion, AlphaLISA, 16 h; hits give low values; activity change, % at 57.5 µM; 360,000 compounds, 4.7% hits; AID 743279, 2014; in the data active = activity change below about -50%; inconclusive = mostly about -30% to -49%
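Secreted IL-1B measured by AlphaLISA bead assay after 16 h compound exposure of THP-1 cells; compounds (final up to 57.5 uM) added 1 h before LPS (250 ng/mL) and ATP (1.25 mM) stimulation; lower signal means less secretion.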
HT1080 IDH1KD tx – qHTS for induction of synthetic lethality in tumor cells producing 2HG: qHTS for the HT-1080-IDH1KD cell line; HT-1080 IDH1 knockdown viability, ATP luminescence, 48 h; Potency, µM (titrated, usually from 46.1 µM), for inactives: top-dose activity, negative = toxicity, actives largely listed as cytotoxic; 360,000 compounds, 2% hits;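 also: potency is read from the fitted curve at half-maximal effect; 0% = DMSO wells and -100% = cell-free medium wells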
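Viability of IDH1-knockdown HT-1080 fibrosarcoma cells was assessed by CellTiter-Glo after 48 h at 37 °C with titrated compound; concentration-effect curves were classified by fit quality and response size.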
HT1080NT lethal – qHTS for induction of synthetic lethality in tumor cells producing 2HG: qHTS for the HT-1080-NT fibrosarcoma cell line | 360,000 compounds, 1.6% hits | HT-1080-NT fibrosarcoma viability, CellTiter-Glo ATP luminescence, 48 h | Potency, µM (series often up to 46.1 µM), inactives show top-dose activity, negative = less viability, usual class: cytotoxic | AID 686970, 2013;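 also: NT is the 2HG producing partner of a matched IDH1 knockdown line; potency is read from the fitted curve at half-maximal effect; 0% = DMSO-treated cells and -100% = media-only wells without cells; nearly all actives have a fitted effect of over 55% in size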
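Toxicity toward the 2HG-producing NT line was scored as %Activity, normalised to DMSO and no-cell wells, from CellTiter-Glo luminescence after 48 hours' treatment.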
* marks the source's active call; other numbers are inactive results; u = inconclusive; x = no result shown; [ ] = remark or other dose. Unless noted, calls follow the shape of the dose curve; as a rule, active = well fitted curve in the direction sought with a large enough effect; inconclusive = small, poorly fitted or top-dose-only effect, or another doubt; inactive = no such curve, though single readings can be large; an effect the other way counts as inactive or inconclusive. Unless noted, % is scaled to controls: 0 for no effect and ±100 for the full control effect.

SMILES	TDP1 cell noCPT	12-LOX inh	TDP1 cell CPT	IL1B secr inh	HT1080 IDH1KD tx	HT1080NT lethal
COc1ccc(CC(=O)N(C)C2CCc3ccccc3C2)cc1 (centres undefined)	x	-5%[176 µM]	x	x	x	x
O=C1CSC2(C(=O)N(Cc3cccc(C(F)(F)F)c3)c3ccccc32)N1c1ccc(F)c(F)c1 (centres undefined)	16µM*	-11%	21µM*	x	x	x
CCn1c(=O)cc(OCC(=O)N2CCN(c3ccc(C(C)=O)cc3)CC2)c2ccccc21	-11%	-21%	-3%	x	x	x
Cc1ccc(Cl)cc1N1CCN(C(=O)Cn2ncc3c4ccccc4n(C)c3c2=O)CC1	-1%	-13%	6%	x	x	x
COCCN1CCC(N2CCN(S(=O)(=O)c3ccc(Cl)s3)CC2)C1=O (centres undefined)	x	-9%	x	x	x	x
Fc1ccc(COc2ccccc2CNCc2ccncc2)cc1	26µM*	-23%	u	-4	2%	0%
Fc1ccc(-c2nc(CN3CCCC3c3cccs3)co2)cc1 (centres undefined)	x	-1%	x	x	x	x
CC(C)Oc1cccc(C(=O)NC(=S)Nc2ccccc2)c1	u	22µM*	u	-25	-1%	2%
CC(=O)c1c(C)nn(CC(=O)NC2CCCN(Cc3ccc(CC(C)C)cc3)C2)c1C (centres undefined)	u	6%	21µM*	-28	-23%	-16%
Cc1ccc2cc(C#N)c(N3CCCN(C(=O)c4cnccn4)CC3)nc2c1	u	-24%	u	-9	-2%	-1%
CN(C)c1ccc(-c2nn3c(-c4cc(-c5ccccc5)n[nH]4)nnc3s2)cc1	3.2µM*	x	5µM*	x	x	x
O=c1c(-c2ccc(Cl)cc2)nc2cnc(N3CCNCC3)nc2n1Cc1ccc(F)cc1	9.2µM*	u	6.5µM*	x	x	x
NS(=O)(=O)c1ccc(CCNS(=O)(=O)c2ccc(Cl)cc2)cc1	1%	-49%	-13%	-9	-1%	2%
CCN1CCN(C(=O)CN2CC3CC(C2)[C@H]2CCCC(=O)N2C3)CC1 (some centres undefined)	x	35%	x	x	x	x
O=C(COc1ccccc1)Nc1ccc(-c2nnc(-c3ccco3)o2)cc1	-7%	0%	0%	29	12µM*	9.2µM*
O=C(CN1CCN(S(=O)(=O)c2ccc(Cl)cc2)CC1)c1ccc(O)c(O)c1	8.2µM*	x	12µM*	45	0%	-7%
CC(C)c1onc(C(=O)NCc2ccc(Cl)cc2)c1[N+](=O)[O-]	u	-19%	u	-25	3%	-2%
O=C(COc1ccc(F)cc1)N1CC(c2noc(COc3ccccc3)n2)C1	x	13%	x	x	x	x
COc1cccc(-c2ccc(NC(=O)C3CCCN(CCCn4nc(C)cc4C)C3)cc2)c1 (centres undefined)	u	-4%	18µM*	-4	u	u
Cc1nc2c3ccccc3nc(NNC(=O)CCC(=O)N3CCCC(C)C3)n2n1 (centres undefined)	-17%	23%	-1%	2	-1%	0%
COc1cc(/C=N\NC(=O)c2sc(N)nc2C)cc(OC)c1OC	13µM*	0%	u	-79*	23%	29%
N#Cc1ccc(NCCNc2ncccn2)nc1	x	-11%	x	x	x	x
COCCN(Cc1cccs1)S(=O)(=O)c1cc(-c2cc(C)no2)ccc1C	21µM*	-24%	u	x	x	x
COc1cc(N(C(=O)Cc2cccs2)C(C(=O)NC2CCCCC2)c2ccc(C)cc2)ccc1-n1cnnn1 (centres undefined)	13µM*	-8%	21µM*	1	-18%	-8%
CN1CCN(CCCOc2ccc(-c3ccccc3)cc2)CC1	16µM*	u	u	-82*	16µM*	23µM*
SMILES	TDP1 cell noCPT	12-LOX inh	TDP1 cell CPT	IL1B secr inh	HT1080 IDH1KD tx	HT1080NT lethal
CC(=O)Nc1nc(C)nc(-c2ccccc2OC(C)=O)n1	1%	10%	-6%	3	-2%	3%
OC(CN1CCN(C(c2ccccc2)c2ccccc2)CC1)c1ccccc1 (centres undefined)	u	x	u	0	7%	0%
COc1cc2c(cc1OC)CN(C(=O)c1cc(S(=O)(=O)N3CCOCC3)ccc1Cl)CC2	21µM*	0%	u	-22	-2%	0%
Cc1ccc(S(=O)(=O)Nc2cc(C)cn(Cc3ccc(F)cc3)c2=O)cc1	u	-6%	26µM*	5	u	-26%
COc1cccc(NC(=S)NNC(=O)C(C)n2nc(C)c([N+](=O)[O-])c2C)c1 (centres undefined)	0%	-8%	-6%	10	2%	-1%
COc1ccccc1NC(=O)C1=C(C)Nc2nc(SCc3ccccc3C)nn2C1CC(C)C (centres undefined)	21µM*	-17%	-73%	x	x	x
COCC(C)n1c(SCc2cc(C(=O)OC)c(C)o2)nc2ccccc2c1=O (centres undefined)	5.8µM*	-8%	4.1µM*	-13	-13%	-19%
Cc1ccc(S(=O)(=O)N2CCN(CC(=O)Nc3ccc4c(c3)CCC4)CC2)cc1C	-84%	-20%	-72%	3	11%	4%
CC(C)N(Cc1cc2ccccc2[nH]c1=O)C(=O)c1ccco1	-3%	-8%	-15%	8	1%	9%
CCc1ccc(-c2cc(C(F)(F)F)n3nc(C(=O)NCc4cnn(C)c4)cc3n2)s1	x	-1%	x	x	x	x
Cc1cccc(C(=O)N2CCC3(CC2)c2[nH]c4ccccc4c2CCN3C)c1	x	23%	x	x	x	x
N/C(Cc1ccc([N+](=O)[O-])cc1)=N\OC(=O)c1ccc([N+](=O)[O-])cc1	u	-1%	u	u	-4%	-1%
O=C(NCc1ccccc1)N1CC(c2nc(CCOCC3CCCC3)no2)C1	x	26%	x	x	x	x
CCCN(CC1CC1)C(=O)C1CCN(C(=O)N2CC3CC(C2)[C@H]2CCCC(=O)N2C3)CC1 (some centres undefined)	x	18%	x	x	x	x
CC(C)(C)c1ccc(CN2N=Nc3ccccc3S2(=O)=O)cc1	7.3µM*	u	5.8µM*	-22	u	u

Compound activity deposited in PubChem by National Center for Advancing Translational Sciences (NCATS).
